Here are results for six compounds from PubChem BioAssay.

Each structure is given as a SMILES string. Several values for one entry are separate records, joined by “and”; a condition that tells them apart may be missing. Equal entries are not always repeated. Activity calls are given as the source filed them.

The test system of experiment [1] is Human papillomavirus type 1a protein E7 (residues 44-93). In words: small molecules binding HPV E7 44-93 – biochemical, small-molecule microarray, residues 44-93, 635 nm fluorescence, primary screen (AID 1108).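 Also: E7 fragment applied at 1 µg/mL in TBST for 1 h at 4 C; score combines spot fluorescence with its signal to noise ratio.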 The note with it: fluorescence 635 nm, higher = more signal.
Experiment [2] is described as follows: hepatitis C replication reporter changes, two-sided – Huh7 cells, luciferase reporter, HCV replication inhibitor project, primary screen (AID 1109).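 Also: huh7 hepatoma cells harbouring a luciferase neomycin HCV replicon reporter; luciferase luminescence as measure of HCV replicon replication; test concentration not given here.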 The note with it: Huh7 HCV replicon luciferase reporter, 48 h; higher = more signal. (A reporter such as luciferase makes a cellular process visible.)
Experiment [3] has as its target Left-right determination factor 2 (Homo sapiens) (UniProt O00292). In words: small molecules binding LEFTY2 protein – biochemical, small-molecule microarray, 635 nm fluorescence scan, primary screen (AID 1110). The note with it: higher = more signal.
The target of experiment [4] is Calmodulin-1 (Homo sapiens) (UniProt P0DP23). In words: small molecules binding calmodulin-1 with EGTA – biochemical, small-molecule microarray, Cy5-labelled CALM1, profiling panel (AID 1111).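 Also: labelled calmodulin applied in Tris saline Tween buffer holding calcium plus EGTA and DTT.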 The note with it: Cy5-CALM1 binding fluorescence, higher = more signal.
Experiment [5] has the same target. In words: small molecules binding Ca-loaded calmodulin-1 – biochemical, small-molecule microarray, Cy5-labelled CALM1, plus calcium, artefact control for SMM control-protein annotation, profiling panel (AID 1112).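 Also: score merges spot fluorescence with signal to noise from triplicate slides.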 Conditions: Cy5-CALM1 binding fluorescence, higher = more signal.
A short description of experiment [6]: probe aWnt5a binding to arrayed compounds – biochemical, biotinylated probe, 635/667 nm fluorescence, primary screen (AID 1113).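 Also: score merges 667 nm fluorescence intensity with signal-to-noise per printed feature.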 The note with it: small-molecule microarray, higher = more signal.
A short description of experiment [7]: probe aShh binding to arrayed compounds – biochemical, biotinylated probe, 635/667 nm fluorescence, primary screen (AID 1114).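 Also: probe is biotin-labelled aShh protein from a stem cell growth factor screen; measures binding of labelled protein to compounds printed on the slide; score merges feature fluorescence at 667 nm with signal-to-noise.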 The note with it: small-molecule microarray, higher = more signal.
A short description of experiment [8]: probe aNog binding to arrayed compounds – biochemical, biotinylated probe, 635/667 nm fluorescence, primary screen (AID 1115).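 Also: probe is biotinylated aNog protein used at 0.15 µg/mL for 1 h at 4 C; z-score combines 667 nm fluorescence of each spot with its signal to noise.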 Conditions: small-molecule microarray, higher = more signal.
Experiment [9] addresses Torsin-1A-interacting protein 1 (Homo sapiens) (UniProt Q5JTV8). In words: compound microarray binding of lysate hLAP1 – cell lysate, small-molecule microarray, COS7 lysate, 635/667 nm fluorescence, primary screen (AID 1116). The note with it: 635 nm fluorescence, higher = more signal.
Experiment [10] concerns the target Alpha-bungarotoxin (Bungarus multicinctus) (UniProt P60615). In words: compounds binding labelled alpha-BTX control protein – biochemical, small-molecule microarray, Alexa647 label, 635/667 nm fluorescence, artefact control for SMM control protein annotation, profiling panel (AID 1117). Conditions: alpha-BTX-A647 binding fluorescence, higher = more signal.
The next experiment concerns the target Albumin (Bos taurus) (UniProt P02769). In words: compounds binding labelled BSA control protein – biochemical, small-molecule microarray, Alexa647 label, 635/667 nm fluorescence, artefact control for SMM control protein annotation, profiling panel (AID 1118).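 Also: score merges 667 nm emission intensity and signal-to-noise per printed compound spot.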 The note with it: BSA-A647 binding, fluorescence 635 nm, higher = more signal.
Experiment [11] is described as follows: probe aXIP binding to arrayed compounds – biochemical, NeuroSMM set, 635/667 nm fluorescence, primary screen (AID 1119).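 Also: probe is the protein aXip251-270 applied at 1 µg/mL to compound-printed slides; binding of probe to printed compounds measured as 667 nm fluorescence plus signal to noise.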 Conditions: small-molecule microarray, higher = more signal, called active from +8 up or from −8 down.
Experiment [12] can be described thus: probe aNOTCH3 binding on compound microarray – biochemical, small-molecule microarray, 635/667 nm fluorescence, primary screen (AID 1120).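 Also: probe is a biotin-tagged antibody raised against NOTCH3 rather than NOTCH3 protein; score merges spot fluorescence near 667 nm with spot signal to noise.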 The note with it: higher = more signal.
Experiment [13] in a line: probe aNOTCH2 binding on compound microarray – biochemical, small-molecule microarray, 635/667 nm fluorescence, primary screen (AID 1121).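 Also: score merges feature fluorescence read at 667 nm with its signal to noise.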 Conditions: higher = more signal.
For experiment [14], the target named is Carbonic anhydrase 2 (Homo sapiens) (UniProt P00918). In words: compounds binding carbonic anhydrase 2 – biochemical, small-molecule microarray, Alexa647-labelled CAII, profiling panel (AID 1122). Conditions: CAII-A647 binding fluorescence, higher = more signal.
A short description of experiment [15]: COS7 lysate on small-molecule microarray, probe aHis, 635 nm (AID 1123).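 Also: z-score combines 667nm fluorescence intensity with signal-to-noise per printed compound spot.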 The note with it: COS7 cell lysate, fluorescence, higher = more signal.
Experiment [16] can be described thus: probe aLAP1 signal on lysate-treated microarray – cell lysate, small-molecule microarray, COS7 lysate, primary screen (AID 1124).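 Also: lysate comes from COS7 cells expressing LAP1 and is applied at 0.3 µg/mL; score merges spot fluorescence near 667 nm with signal-to-noise over triplicate slides.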 The note with it: probe aLAP1, fluorescence, higher = more signal.
Another experiment has as its system Sam68 (KHDRBS1). In words: compounds binding KHDRBS1 protein – biochemical, small-molecule microarray, 635 nm fluorescence, primary screen (AID 1125).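 Also: score merges 667 nm channel intensity with signal to noise over triplicate slides.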 The note with it: higher = more signal.
In experiment [17] the test system is Chordin-like protein 2 (CHRDL2). In words: compounds binding chordin-like 2 – biochemical, small-molecule microarray, 635 nm fluorescence, primary screen (AID 1126).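 Also: printed compound slides probed with Chrdl2 protein at 4 µg/mL for 1 h at 4 C; score merges 667 nm emission intensity with signal to noise over three replicate slides.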 Conditions: fluorescence 635 nm, higher = more signal.
Experiment [18] concerns the target Concanavalin-A (Canavalia ensiformis) (UniProt P02866). In words: compounds binding concanavalin A lectin – biochemical, small-molecule microarray, Alexa647 label, 635 nm, artefact control for SMM control protein annotation, primary screen (AID 1127).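 Also: z combines 667 nm emission intensity with signal-to-noise across three replicate slides.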 The note with it: ConA-A647 binding fluorescence, higher = more signal.

Alpha-bungarotoxin (Bungarus multicinctus), sequence (P60615 whole entry, looked up): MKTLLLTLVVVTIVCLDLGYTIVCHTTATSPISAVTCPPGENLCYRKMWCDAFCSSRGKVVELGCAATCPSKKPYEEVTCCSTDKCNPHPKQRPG
Concanavalin-A (Canavalia ensiformis), sequence (P02866 whole entry, looked up): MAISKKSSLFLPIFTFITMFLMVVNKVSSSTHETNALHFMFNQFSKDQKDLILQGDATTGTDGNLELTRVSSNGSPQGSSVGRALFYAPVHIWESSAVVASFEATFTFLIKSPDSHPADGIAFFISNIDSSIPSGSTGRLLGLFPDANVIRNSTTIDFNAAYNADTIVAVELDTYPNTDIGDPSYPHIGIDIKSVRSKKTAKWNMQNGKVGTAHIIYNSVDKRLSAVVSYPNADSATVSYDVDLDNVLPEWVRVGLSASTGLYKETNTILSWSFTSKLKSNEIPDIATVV
Albumin (Bos taurus), sequence (P02769 whole entry, looked up): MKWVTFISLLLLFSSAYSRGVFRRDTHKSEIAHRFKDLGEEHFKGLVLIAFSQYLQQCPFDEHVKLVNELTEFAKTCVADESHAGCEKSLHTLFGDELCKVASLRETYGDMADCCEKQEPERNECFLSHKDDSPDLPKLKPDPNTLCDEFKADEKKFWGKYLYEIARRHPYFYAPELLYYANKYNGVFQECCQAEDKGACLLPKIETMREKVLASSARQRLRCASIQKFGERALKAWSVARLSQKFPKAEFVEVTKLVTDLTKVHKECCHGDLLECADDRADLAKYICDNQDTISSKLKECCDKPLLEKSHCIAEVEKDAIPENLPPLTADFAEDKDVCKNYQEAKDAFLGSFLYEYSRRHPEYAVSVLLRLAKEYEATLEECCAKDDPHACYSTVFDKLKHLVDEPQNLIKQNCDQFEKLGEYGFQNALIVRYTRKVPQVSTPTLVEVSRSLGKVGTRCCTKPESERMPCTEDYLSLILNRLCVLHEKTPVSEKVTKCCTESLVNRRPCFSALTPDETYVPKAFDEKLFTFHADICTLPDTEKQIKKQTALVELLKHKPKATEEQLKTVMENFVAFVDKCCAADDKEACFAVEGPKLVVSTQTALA
Left-right determination factor 2 (Homo sapiens), sequence (O00292 whole entry, looked up): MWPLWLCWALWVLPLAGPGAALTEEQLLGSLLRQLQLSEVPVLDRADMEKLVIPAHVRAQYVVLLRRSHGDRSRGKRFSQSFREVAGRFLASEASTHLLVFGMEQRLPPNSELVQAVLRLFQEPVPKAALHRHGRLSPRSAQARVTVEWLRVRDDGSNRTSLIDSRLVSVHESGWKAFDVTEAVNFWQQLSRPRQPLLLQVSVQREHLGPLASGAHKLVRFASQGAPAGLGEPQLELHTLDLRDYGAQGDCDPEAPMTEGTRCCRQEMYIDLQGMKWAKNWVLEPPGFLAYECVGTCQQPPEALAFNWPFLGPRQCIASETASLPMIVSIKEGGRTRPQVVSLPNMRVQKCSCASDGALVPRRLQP
Torsin-1A-interacting protein 1 (Homo sapiens), sequence (Q5JTV8 whole entry, looked up): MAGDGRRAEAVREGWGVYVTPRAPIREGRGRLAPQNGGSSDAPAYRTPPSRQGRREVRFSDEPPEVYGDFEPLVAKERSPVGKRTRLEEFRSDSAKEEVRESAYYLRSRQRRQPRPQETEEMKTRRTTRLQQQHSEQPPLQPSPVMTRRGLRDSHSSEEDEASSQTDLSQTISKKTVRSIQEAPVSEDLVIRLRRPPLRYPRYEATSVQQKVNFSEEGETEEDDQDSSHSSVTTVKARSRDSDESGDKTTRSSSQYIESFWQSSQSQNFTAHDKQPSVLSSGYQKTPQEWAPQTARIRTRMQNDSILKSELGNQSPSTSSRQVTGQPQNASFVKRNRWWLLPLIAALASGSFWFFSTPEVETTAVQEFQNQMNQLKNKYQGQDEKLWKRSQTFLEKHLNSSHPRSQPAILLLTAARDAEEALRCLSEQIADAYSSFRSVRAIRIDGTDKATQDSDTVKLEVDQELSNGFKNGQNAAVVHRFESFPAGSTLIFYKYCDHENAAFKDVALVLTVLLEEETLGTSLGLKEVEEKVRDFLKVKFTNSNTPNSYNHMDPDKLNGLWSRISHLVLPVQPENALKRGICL

With `C=CCN(C(=O)C1N(C(C)(C)CO)C(=O)C2C(C(=O)O)C3C=CC21O3)C(C)(C)C` (stereo not given), the composite z-score in [1] was -0.898 and 0.0796; in [3], -3.78 and -1.84; in [4], -0.742 and -0.353; in [5], 0.271 and 0.369; in experiment [6], -0.286 and -0.148; in [7], -0.138. The composite z-score was -0.183 and -0.0144 in [8]; -1.69 and 3.03 in experiment [9]; -2.08 and 1.04 in experiment [10]; -0.768 and -1.3 in the experiment with Albumin (Bos taurus); -0.664 and -0.47 in experiment [12]; -0.154 and -0.208 in [13]. The composite z-score in experiment [14] is 0.856 and 0.799; in [15], -1.2 and 0.643; in experiment [16], -0.393 and 1.52; in the experiment with Sam68 (KHDRBS1), -0.967 and -0.65; in [17], -3.3 and -1.67; in experiment [18], -0.855 and -1.83. Also, the z-score in experiment [2] was -0.276 and -0.577. The composite Z-score in [11] was -0.057 (inactive) and -0.12 (inactive).
On to `CCOC(=O)c1ccc(NC(=O)O[C@H]2[C@H](OC(=O)Nc3ccccc3)[C@H](OC(=O)Nc3ccccc3)[C@@H](OC)O[C@@H]2CO)cc1`, for which the composite z-score in experiment [1] was 1.2 and 1.34; in experiment [3] it was 0.899 and 0.291; in experiment [4], 2 and 2.1; in experiment [5], 0.0672 and 0.407; in experiment [6], 0.0438 and -0.0417; in experiment [7] it was 0.113 and 0.337. Also, the composite z-score in [8] was 0.576 and 0.978; in experiment [9], 1.74 and 1.88; in [10], 1.86 and 2.87; in the experiment with Albumin (Bos taurus) it was 0.783 and 0.754; in experiment [12], 0.583 and 0.228; in experiment [13], 0.121 and -0.0858. Besides, the composite z-score is 0.46 and 0.771 in experiment [14]; 2.66 and 2.3 in experiment [15]; 0.708 and 1.11 in experiment [16]; 1.31 and 1.3 in the experiment on Sam68 (KHDRBS1); 0.292 and 0.142 in experiment [17]; 1.19 and 1.15 in experiment [18]. Also, the z-score in experiment [2] was -3.29 and -3.49. In addition, in experiment [11], the composite Z-score was 1.13 (inactive) and 0.14 (inactive).
Regarding `C=CCN(CCCC)C(=O)C1N(C(C)(C)CO)C(=O)C2C(C(=O)O)C3C=CC21O3` (stereo not given), the composite z-score is -1.32 and -1.36 in [1]; -3.24 and -2.31 in experiment [3]; -0.742 and -0.335 in experiment [4]; 1.1 and 0.491 in experiment [5]; -0.297 and -0.169 in experiment [6]; -0.0626 and -0.23 in experiment [7]. The composite z-score is -0.0094 and 0.125 in experiment [8]; -1.24 and -2.03 in experiment [9]; -1.41 and -0.821 in experiment [10]; -0.0353 and -0.347 with Albumin (Bos taurus); -0.589 and -0.497 in [12]; -0.161 and 0.544 in experiment [13]. For the same compound, the composite z-score is 0.909 and 0.619 in [14]; 0.12 and -0.103 in [15]; -0.2 and -0.226 in [16]; -1.62 and -1.72 in the experiment on Sam68 (KHDRBS1); -3.25 and -1.75 in experiment [17]; -1.25 and -2.32 in experiment [18]. Besides, the z-score in [2] is -0.299 and 0.145. For the same compound, the composite Z-score in [11] is -0.726 (inactive) and -1.17 (inactive).
As for `C=CCN(C(=O)C(c1cccs1)N(C(=O)/C=C\C(=O)O)C(C)(C)CO)c1ccc(OC)cc1` (stereo not given), the composite z-score in experiment [1] is -0.759 and -0.652; in experiment [3] it was -1.77 and -2.47; in experiment [4], 0.459 and -0.933; in experiment [5], 0.891 and 0.235; in experiment [6] it was -0.0455 and -0.166; in experiment [7] it was -0.138 and -0.0626. Also, the composite z-score in experiment [8] was 0.162 and 0.292; in experiment [9], 0.588 and 1.06; in experiment [10] it was -2.1 and -1.16; with Albumin (Bos taurus) it was -0.427 and -0.637; in experiment [12], -0.298 and -0.219; in [13] it was -0.143 and -0.133. In addition, the composite z-score was 0.937 and 0.938 in [14]; 1.72 and 0.0237 in experiment [15]; 0.92 and 1.17 in [16]; -0.294 and -0.786 in the experiment with Sam68 (KHDRBS1); -1.74 and -0.727 in experiment [17]; -0.692 and -0.93 in [18]. In [2], the z-score was 0.0435 and 2.82. Moreover, in experiment [11], the composite Z-score was -0.431 (inactive) and -0.215 (inactive).
Take `CC(C)CON=C1C[C@@H](O)[C@@H](O)[C@@H]2[C@@H]3C(=O)N(c4cccc(Oc5ccccc5)c4)C(=O)[C@@H]3CC[C@H]12`: the composite z-score is 0.529 in experiment [1]; 0.432 in experiment [3]; 0.401 in experiment [4]; -0.201 in [5]; -0.0269 in experiment [6]; -0.0553 in experiment [7]. Also, the composite z-score is -0.5 in experiment [8]; 0.357 in experiment [9]; 0.162 in [10]; 0.529 with Albumin (Bos taurus); -0.0077 in experiment [12]; -0.118 in [13]. Further, the composite z-score in experiment [14] was 0.315; in [15], 0.328; in [16] it was -0.216; in the experiment on Sam68 (KHDRBS1), 0.594; in experiment [17], 0.22; in experiment [18], 0.882. The z-score in experiment [2] worked out at 0.802. Moreover, the composite Z-score in [11] was -0.116 (inactive).
In the case of `C=CCN(CCCC)C(=O)C1N(CCOCCO)C(=O)C2C(C(=O)O)C3C=CC21O3` (stereo not given), the composite z-score in experiment [1] is -0.0707 and -0.913; in experiment [3] it was -2.91 and -1.58; in experiment [4] it was -0.794 and -0.296; in [5] it was -0.0435 and 0.108; in [6] it was -0.256 and -0.287; in experiment [7] it was -0.138. Further, the composite z-score in experiment [8] was -0.216 and -0.352; in [9], 1.59 and -0.819; in [10], -1.59 and -0.552; with Albumin (Bos taurus) it was -0.994 and -2.32; in [12], -0.372 and -0.457; in experiment [13] it was -0.211 and -0.185. The composite z-score in [14] was 1.01 and 0.811; in [15], 0.806 and -0.742; in [16], 0.675 and 0.0426; with Sam68 (KHDRBS1), -1.11 and -1.43; in experiment [17], -1.67 and -1.1; in experiment [18] it was -0.268 and -1.9. Further, the z-score in [2] is 0.367 and 0.91. For the same compound, in experiment [11], the composite Z-score is 0.0673 (inactive) and 0.289 (inactive).
